# Where “and” joins values, the source holds several entries; their conditions need not be identical. Identical values can stand only once. Calls of active or inactive are those of the source.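 The calls were made as follows, unless noted: active = compounds whose cell count with miR-34 switched on is under 0.7 times the count with it off; inactive = the rest.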
# Legend:
# [1] = P. berghei load reduction in hepatocytes – cell-based, HepG2, luciferase luminescence, HepG2 viability, primary screen (AID 624349; in the data active = parasite load remaining mostly below about 12%, no sharp cut-off; inactive = mostly above about 10%;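 also: 100% = mean of DMSO negative control wells on the same plate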); settings: P. berghei liver stage in HepG2, luciferase luminescence, concentration not given here; parasite load remaining: stronger effect = lower value; viability: measured here: HepG2 viability without parasites
# [2] = viability loss with induced miR-34 in A549 – imaging, A549 dox-inducible miR-34, nuclei and caspase counts, primary screen (AID 1347080); settings: A549 miR-34 inducible, Hoechst nuclei count, 48 h
# [3] = MELAS cybrid and Rieske KO viability enhancers – cell-based, MELAS cybrids, Rieske KO mouse fibroblasts, CellTiter-Glo, primary screen (AID 1508586;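 active = mean z-score across replicates of 1.96 or higher in either the MELAS or the Rieske mutant cell line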;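 also: z relative to plate mean and SD of compound and empty wells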); settings: low glucose
# [4] = compounds altering viability of human ES cells (AID 493140; call rule not given here;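 also: cells exposed to compounds for four days before counting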); settings: human embryonic stem cell survival screen; stronger effect = higher value
# [5] = signal quenchers or enhancers, Cy5 substrate/SSB – biochemical, NIH Clinical Collection, E. coli SSB, artefact control for HCV NS3 helicase inhibitor project (AID 743268; call rule not given here); settings: Cy5-oligo bound E. coli SSB, fluorescence interference
# [6] = system: Hepatitis C virus NS3 helicase; experiment: blockers of NS3h binding to DNA – biochemical, fluorescence polarization, NIH Clinical Collection, primary screen (AID 743270; call rule not given here); settings: NS3 helicase binding to Cy5-dT15 DNA, stronger effect = higher value, concentration not given here
# [7] = biological target: Single-stranded DNA-binding protein (Escherichia coli (strain K12)) (UniProt P0AGE0); experiment: SSB-ssDNA binding inhibitors – biochemical, fluorescence polarization, NIH Clinical Collection, counter-screen for HCV NS3 helicase inhibitor project (AID 743271; in the data active = inhibition above about 28%); settings: E. coli SSB-DNA binding, stronger effect = higher value, concentration not given here
# [8] = compounds distorting NS3 helicase fluorescence signal – biochemical, NIH Clinical Collection, artefact control for HCV NS3 helicase inhibitor project (AID 743272; call rule not given here;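 also: HCV NS3 helicase with a Cy5 labelled single stranded DNA probe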); settings: fluorescence interference counterscreen, HCV NS3 helicase assay; stronger effect = lower value
# [9] = liver-stage malaria parasite load reduction – cell-based, known kinase inhibitor set, luminescence, hepatoma host viability (AID 624392; call rule not given here;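 also: infected cells incubated roughly two days before readout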); settings: Plasmodium liver stage in hepatoma cells, luciferase luminescence, concentration not given here; liver cell % of control: measured here: host liver cell viability; parasite % of control: stronger effect = lower value
# [10] = galactose survival enhancers in mitochondrial complex I cybrids – cell-based, galactose medium, ATP luminescence, primary screen (AID 1645843;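 active = z-score of at least 1.8 in each of two replicates, scored against plate mean and spread of sample wells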;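 also: positive z means more ATP and so rescue of galactose-driven cybrid death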); settings: complex I mutant cybrid cells, 72 h, stronger effect = higher value
# [11] = stronger effect = lower value, cell number ratio, induced over uninduced
# [12] = measured here: relative caspase fold change +Dox/-Dox
# [13] = measured here: total cells with miR-34 induction, stronger effect = lower value
# [14] = measured here: total cells without miR-34 induction
# [15] = MELAS cybrid survival, CellTiter-Glo 48 h, stronger effect = higher value
# [16] = Rieske KO mouse fibroblast survival, CellTiter-Glo 72 h
Compound,parasite load remaining [1],viability [1],"fold change [2, 11]","fold change [2, 12]","cell count [2, 13]","cell count [2, 14]","z-score [3, 15]","z-score [3, 16]",survival [4],fluorescence ratio [5],inhibition [6],inhibition [7],fluorescence ratio [8],liver cell % of control [9],parasite % of control [9],z-score [10]
CO[C@@H]1[C@@H](O[C@@H]2O[C@H](C)[C@@H](O[C@H]3C[C@@](C)(OC(=O)CC(C)C)[C@@H](O)[C@H](C)O3)[C@H](N(C)C)[C@H]2O)[C@@H](CC=O)C[C@@H](C)[C@@H](O)/C=C/C=C/C[C@@H](C)OC(=O)C[C@H]1OC(C)=O,40.7% (inactive),45.1%,0.924 (inactive),0.331,7880,8530,-0.757 (inactive),-0.227,,,,,,,,
CC(=O)N[C@@H](CC(=O)N[C@H](CCC(=O)O)C(=O)O)C(=O)O,91.6% (inactive),69.1%,0.929 (inactive),1.02,9500,10200,0.603 (inactive),0.146,,,,,,,,
C=CC1=C(C(=O)O)N2C(=O)[C@@H](NC(=O)/C(=N\OCC(=O)O)c3csc(N)n3)[C@H]2SC1,141% (inactive),105%,0.851 (inactive),1.38,8960,10500,0.308 (inactive),0.0804,,,,,,,,
Cc1cc(C(=O)NNCc2ccccc2)no1,129% (inactive),100%,0.777 (inactive),1.27,8090,10400,0.697 (inactive),0.109,3.33 (inactive),,,,,,,
CN[C@H]1[C@@H](O)[C@H](O[C@H]2[C@@H](O)[C@@H](OC3OC(CN)=CCC3N)[C@H](N)C[C@@H]2N)OC[C@@]1(C)O (some centres not stated),95.5% (inactive),113%,0.885 (inactive),1.15,9450,10700,0.354 (inactive),0.0602,,,,,,,,
COc1ccc2cc([C@@H](C)C(=O)O)ccc2c1,124% (inactive) and 104% (inactive),101% and 92.4%,0.747 (inactive),1.43,6320,8450,-0.0303 (inactive),-0.487,10.1 (inactive),0.94 (inactive),0.66% (inactive),8.27% (inactive),0.94 (inactive),,,
CC(=O)O[C@H]1C[C@@]2(C)[C@@H](C[C@@H](O)[C@H]3[C@@]4(C)CC[C@@H](O)[C@@H](C)C4CC[C@@]32C)/C1=C(\CCC=C(C)C)C(=O)O (some centres not stated),147% (inactive),140%,0.911 (inactive),1.1,8570,9410,-3.27 (inactive),-2.48,,,,,,,,
C=CC[N@@+]12CC[C@]34c5ccccc5N5/C=C6\C7N(/C=C(\C53)[C@@H](C[C@@H]41)/C(=C/CO)C2)c1ccccc1[C@@]71CC[N@@+]2(CC=C)C/C(=C\CO)[C@@H]6C[C@@H]12 (some centres not stated),122% (inactive),74.4%,0.909 (inactive),0.771,9290,10200,0.0835 (inactive),-0.352,,,,,,,,
CC[C@@]1([C@@H]2O[C@@H]([C@H]3O[C@@](O)(CO)[C@H](C)C[C@@H]3C)C[C@@H]2C)CC[C@H]([C@]2(C)CC[C@]3(C[C@H](O)[C@@H](C)[C@@H]([C@@H](C)[C@@H](OC)[C@H](C)C(=O)O)O3)O2)O1 (stereo in doubt),-0.09% (active),93.8%,0.901 (inactive),1.01,2780,3090,-2.78 (inactive),-1.77,,,,,,,,
Nc1ncn(C2O[C@H](CO)[C@@H](O)[C@H]2O)c(=O)n1 (some centres not stated),151% (inactive),108%,0.664 (active),1.38,2060,3100,-0.101 (inactive),0.0147,,,,,,,,
CC1(C)S[C@@H]2[C@H](NC(=O)COc3ccccc3)C(=O)N2C1C(=O)O (some centres not stated) (tested in a mixture with another compound),98.8% (inactive),75.5%,0.957 (inactive),0.818,9020,9430,-0.168 (inactive),-0.00269,4 (inactive),,,,,,,
CC(C)(C)C(=O)OCOC(=O)[C@@H]1N2C(=O)[C@@H](N=CN3CCCCCC3)[C@H]2SC1(C)C,86.3% (inactive),108%,0.956 (inactive),0.721,9610,10100,0.579 (inactive),-0.414,17.2 (inactive),,,,,,,
CCSc1ccc2c(c1)N(CCCN1CCN(C)CC1)c1ccccc1S2,77.3% (inactive),70.9%,0.933 (inactive),0.655,7330,7860,-1.53 (inactive),0.455,1.5 (inactive),,,,,,,
C=CCN1CCCC1CNC(=O)c1cc2[nH]nnc2cc1OC (configuration not stated),92.8% (inactive),100%,0.836 (inactive) and 0.882 (inactive),1.28 and 0.705,8730 and 8290,10400 and 9410,-0.272 (inactive) and -0.0484 (inactive),-0.199 and -0.148,,,,,,,,
CN[C@@H]1C(O[C@H]2O[C@H](CO)[C@@H](N)[C@H](O)[C@H]2O)O[C@H]2C[C@@H](N)[C@@H](O[C@H]3[C@H](O)[C@@H](O)[C@H](N)C[C@@H]3N)OC2[C@@H]1O (some centres not stated),95.7% (inactive),72.5%,1.02 (inactive),0.823,9080,8920,0.718 (inactive),-0.268,,,,,,,,
COc1cc(N)c(Cl)cc1C(=O)N[C@H]1CCN(CCCOc2ccc(F)cc2)C[C@H]1OC,43.8% (inactive),91.1%,0.886 (inactive),2.08,7400,8350,-0.0533 (inactive),0.31,,,,,,,,
CC1CS(=O)(=O)CCN1N=Cc1ccc([N+](=O)[O-])o1 (configuration not stated),67.6% (inactive),75.5%,0.925 (inactive),0.621,8950,9680,-0.298 (inactive),-0.374,3.75 (inactive),,,,,,,

Compound,parasite load remaining [1],viability [1],"fold change [2, 11]","fold change [2, 12]","cell count [2, 13]","cell count [2, 14]","z-score [3, 15]","z-score [3, 16]",survival [4],fluorescence ratio [5],inhibition [6],inhibition [7],fluorescence ratio [8],liver cell % of control [9],parasite % of control [9],z-score [10]
CC(C)(C)CC(C)(C)c1ccc(OCOCCOCCO)c(Cc2cc(C(C)(C)CC(C)(C)C)cc(Cc3cc(C(C)(C)CC(C)(C)C)ccc3OCOCCOCCO)c2OCOCCOCCO)c1,112% (inactive),98.8%,0.877 (inactive),1.23,7920,9040,-2.08 (inactive),-1.21,1.75 (inactive),,,,,,,
CNC(=O)c1c(I)c(C(=O)NCC(=O)Nc2c(I)c(C(=O)O)c(I)c(C(=O)NCCO)c2I)c(I)c(N(C)C(C)=O)c1I,91.6% (inactive),71.7%,0.94 (inactive),0.7,9020,9600,-0.247 (inactive),0.501,10.4 (inactive),,,,,,,
CC(=O)O[C@]1(C(C)=O)CC[C@H]2[C@@H]3C=C(C)C4=CC(=O)CC[C@@H]4[C@H]3CC[C@@]21C,85.6% (inactive),73.5%,0.942 (inactive),0.745,8790,9330,-0.763 (inactive),-0.219,,,,,,,,
CCCC1C(=O)N2C(N(C)C)=Nc3ccc(C)cc3N2C1=O (configuration not stated),172% (inactive),71.8%,0.881 (inactive),0.721,8830,10000,0.00688 (inactive),-0.91,9.17 (inactive),,,,,,,
OCCN1CCN(CC/C=C2/c3ccccc3Sc3ccc(Cl)cc32)CC1,65.1% (inactive),62.7%,0.885 (inactive),0.539,7300,8250,0.382 (inactive),-0.231,0.583 (inactive),,,,,,,
COC(=O)Nc1nc2ccc(SC(C)C)cc2[nH]1,92.8% (inactive),74.8%,0.996 (inactive),0.586,1650,1660,-2.13 (inactive),1.04,0.5 (inactive),,,,,,,
CCOC1O[C@H]([C@@H](COCc2ccccc2)OCc2ccccc2)[C@H](OCc2ccccc2)[C@H]1O (some centres not stated),66.9% (inactive),70.5%,0.904 (inactive),0.887,8110,8970,-0.366 (inactive),0.506,,,,,,,,
CN(C)C/C=C(\c1ccc(Br)cc1)c1cccnc1,45.2% (inactive),47.6%,0.924 (inactive),0.86,8480,9180,0.27 (inactive),0.193,,,,,,,,
CN(C)CC/C=C1\c2ccccc2CSc2ccccc21,36.7% (inactive),110%,0.831 (inactive),1.19,6880,8280,-0.0112 (inactive),-0.183,,,,,,,,
Cc1onc(-c2c(F)cccc2Cl)c1C(=O)N[C@@H]1C(=O)N2C(C(=O)O)C(C)(C)S[C@H]12 (some centres not stated),131% (inactive),74.7%,0.98 (inactive),0.516,9050,9240,0.325 (inactive),0.193,15.2 (inactive),,,,,,,
O=C1Cc2c([nH]c3ccc(Br)cc23)-c2ncccc2N1,39% (inactive),165%,0.879 (inactive),0.672,2970,3380,1.05 (inactive),-2.27,,,,,,,,
C=C1c2c(Cl)ccc(O)c2C(O)=C2C(=O)[C@]3(O)C(O)=C(C(N)=O)C(=O)[C@@H](N(C)C)[C@@H]3[C@@H](O)C12 (some centres not stated),61.4% (inactive),104%,0.684 (active),2.93,5870,8580,-2.33 (inactive),-2.53,,,,,,,,
CN/C(=C/[N+](=O)[O-])NCCSCc1csc(CN(C)C)n1,74.7% (inactive),97.8%,0.889 (inactive),0.967,9080,10200,0.561 (inactive),-0.45,,,,,,,,
OC(CCN1CCCCC1)(c1ccccc1)C1C[C@@H]2C=C[C@H]1C2 (some centres not stated),24.7% (inactive),105%,0.888 (inactive),1.45,8210,9240,-0.0819 (inactive),-0.0447,,,,,,,,
CCn1c(-c2nonc2N)nc2c(C#CC(C)(C)O)ncc(OCC3CCCNC3)c21 (configuration not stated),,,0.949 (inactive),0.738,6620,6980,-0.704 (inactive),0.217,,,,,,56.6% and 72.4% and 90.5%,1.73% (inactive) and 5.98% (inactive) and 27.8% (inactive),
CC1CNc2c(cccc2S(=O)(=O)NC(CCCN=C(N)N)C(=O)N2CCC(C)CC2C(=O)O)C1 (configuration not stated),,,0.968 (inactive),1.83,10100,10500,,,,,,,,,,0.935 (inactive)
